This is an account of results in PubChem BioAssay AID1347434 (National Center for Advancing Translational Sciences (NCATS), 2020).

Among all 1,200 compounds or so, about 30 (2%) were called active. Where a call stands in place of a potency, no number is given. About 23% were inconclusive and are not listed. Calls follow the shape of the dose curve; as a rule, active = well fitted inhibition curve with a large enough effect; inconclusive = small, poorly fitted or top-dose-only effect; inactive = flat fitted curve, though single readings scatter. Only a selection was taken, and actives are over-represented in it overall.
Potency is read from the fitted curve at half-maximal effect.

For this experiment, the target named is Single-stranded DNA cytosine deaminase (Homo sapiens) (UniProt Q9GZX7). Description: Confirmatory qHTS assay for inhibitors of Activation Induced Cytidine Deaminase (AID): AID signals. The settings on record: recombinant AID, FRET deamination/UDG coupled fluorescence, 4 h; series mostly up to 115 µM. In short, it runs like this: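 Read 1 (AID) was measured at 540 ex/590 em after a 30 min NaOH step. The reaction was AID (1 uM, 4/3x stock) with UDG, compound at final 7.32 nM - 114 uM for 10 min, then DJC20/DJC23 substrate for 4 hr at room temperature. A UDG read at 560/665 serves as counterscreen.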
Single-stranded DNA cytosine deaminase (Homo sapiens), sequence (Q9GZX7 whole entry, looked up): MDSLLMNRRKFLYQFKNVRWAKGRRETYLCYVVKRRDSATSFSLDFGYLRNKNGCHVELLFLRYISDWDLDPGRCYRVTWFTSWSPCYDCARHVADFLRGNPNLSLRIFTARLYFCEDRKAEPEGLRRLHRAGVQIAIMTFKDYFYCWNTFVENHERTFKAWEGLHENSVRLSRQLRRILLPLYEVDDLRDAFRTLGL
With `CCOC(=O)C1=C(CN(CC)Cc2ccccc2)NC(=O)NC1c1ccc(Cl)cc1` (configuration not stated), the Potency entry was “inactive”. As for `COc1ccc(-n2c(-c3ccc(C)cc3)cc3c2CC(C)(C)CC3=O)c(OC)c1`, the Potency entry is “inactive”. Regarding `Cc1cc2c(cc3c(SCc4cccc(Cl)c4)nnc(C)n32)o1`, the Potency result was “inactive”. To `Cc1ccc(C)c(N(C)C(=O)C2CCN(c3ncnc4c3nc3n4CCCCC3)CC2)c1` belongs “inactive”. As for `Cc1ccccc1C(=O)Nc1sc2c(c1C(=O)O)CCC(C(C)(C)C)C2` (configuration not stated), the Potency entry was “inactive”. The result for `COc1ccccc1CNC(=O)c1cnn2c(C)c(Cc3ccc(F)cc3)c(C)nc12` reads “inactive”. Turning to `CCOc1ccc(NC(=O)CN(C)S(=O)(=O)c2ccc3c(c2)c(=O)n(C)c(=O)n3C)cc1`, the Potency result was “inactive”. Take `CCOc1ccc(CNCc2c(C(=O)O)n(Cc3ccccc3F)c3cc(OC)ccc23)cc1`: the Potency entry is “inactive”. Take `Cc1ccccc1Nc1c(-c2ccc(N3CCOCC3)cc2)nc2ccccn12`: the Potency result is “inactive”. To `Cc1nc2nc(SCC(=O)NCc3ccccc3)nn2c(C)c1Cc1ccccc1Cl` belongs “inactive”; to `CCc1ccc(CN(Cc2ccco2)c2cnc(S(C)(=O)=O)nc2C(=O)Nc2ccc(C)c(Cl)c2)cc1`, “inactive”; to `CCOC(=O)C1=C(CN2CCN(c3ccccc3F)CC2)NC(=O)NC1c1ccc(Cl)cc1` (configuration not stated), “inactive”. On to `Cc1ccc(C)c(CN2C(=O)c3ccccc3S(=O)c3ccc(C(=O)N4CCC(C)CC4)cc32)c1` (configuration not stated), for which the Potency result is “inactive”. In the case of `CC1=C(C(=O)NCc2cccc(Cl)c2)C2(CCCCCC2)OC1=O`, the Potency result is “inactive”. Turning to `CC1CCCCN1C(=O)CSc1nc2ccccc2nc1Cc1ccccc1` (configuration not stated), the Potency result is “inactive”. `Cn1nc(-c2ccc(C(=O)Nc3ccc(F)cc3)cc2)c2ccccc2c1=O`: the Potency result is “inactive”.

In the case of `Nc1ccc2oc(Cc3ccc(Cl)cc3)nc2c1`, the Potency entry was “inactive”. To `Cc1cccc(N2CCN(C(=O)Cn3ncc4c3-c3cc(C)ccc3OC4)CC2C)c1` (configuration not stated) belongs “inactive”; to `Cc1ccc(-c2nc(NC(=O)CSc3cc(C)c4ccccc4n3)ns2)cc1`, 28.2 µM (active). As for `COc1ccc(CNCCC(c2ccccc2)c2ccc3c(c2)OCO3)cc1` (configuration not stated), the Potency result is “inactive”.

In the case of `Cc1ccc(C2CCN(C(=O)c3cnn(-c4cccc(Cl)c4)c3C3CCN(C(=O)OC(C)(C)C)CC3)C2)cc1` (configuration not stated), the Potency entry was “inactive”. As to `N#C/C(=C\c1ccc(-c2cc(Cl)ccc2Cl)o1)C(=O)Nc1ccccc1C(=O)O`, the Potency is 28.2 µM (active). On to `COc1ccc(Nc2ncc(C(=O)Nc3cccc(OC)c3)c3ccccc23)cc1`, for which the Potency entry is “inactive”. Regarding `COc1ccc(CCNC(=O)c2c[nH]n3c(=O)c(Cc4ccccc4Cl)c(C)nc23)cc1OC`, the Potency entry was “inactive”. Turning to `O=C(NCCc1ccccc1)c1nc(-c2ccc(Cl)cc2)n2c1CCCCC2`, the Potency entry was “inactive”. To `CCN(C(=O)CSc1nc(-c2ccccc2)no1)c1cccc(C)c1` belongs “inactive”; to `CCn1cc(C(=O)NCCCOC(C)C)c(=O)c2cc(S(=O)(=O)N(C)C3CCCCC3)ccc21`, “inactive”; to `CC1CCCN(C(=O)c2ccc(CSc3nc4ccncc4n3Cc3ccccc3)cc2)C1` (configuration not stated), “inactive”. With `O=C(NCCc1nc2ccccc2n1Cc1ccc(Cl)cc1Cl)c1ccco1`, the Potency entry is “inactive”. For `Cc1cccc(N2CCN(C(=O)C3CCCN(C(=O)c4cc5sccc5n4C)C3)CC2)c1C` (configuration not stated), the Potency entry is “inactive”. As for `Cc1ccc(C2=NN(CC(=O)NCCCN(CC(C)C)CC(C)C)C(=O)CC2)cc1`, the Potency result is “inactive”. As for `CN(c1ncnc2onc(-c3cccc(Cl)c3)c12)C1CCCCC1`, the Potency result was “inactive”. With `CCc1ccc(S(=O)(=O)c2cnc3ccc(OC)cc3c2N2CCCC(C)C2)cc1` (configuration not stated), the Potency entry is “inactive”.

With `CCN(CC)CCNC(=O)c1ccc2c(=O)n3nc(Nc4ccccc4)sc3nc2c1`, the Potency entry was “inactive”.

For the compound `CCc1nc(Nc2ccc(F)c(Cl)c2)c2c3c(sc2n1)CCCC3`, the Potency entry is “inactive”.

On to `COc1ccc(NC(=O)CSc2nc3nc(C)c(Cc4ccccc4)c(C)n3n2)cc1OC`, for which the Potency result is “inactive”.

With `CCn1c(SCc2ccc(F)cc2Cl)nc(=O)c2c(C(=O)OC)cc(C3CC3)nc21`, the Potency entry was “inactive”.

For the compound `Cc1ccc(Cl)cc1NC(=O)C(C)n1nc(-c2ccccc2)ccc1=O` (configuration not stated), the Potency entry is “inactive”. In the case of `O=C(CCCCCn1c(=O)[nH]c2ccccc2c1=O)NCc1ccc(Cl)cc1`, the Potency result was “inactive”. Take `COc1ccc(CCN2CCC(CNC(=O)c3cnn(-c4ccccc4)c3C3CCN(C(=O)OC(C)(C)C)CC3)CC2)cc1`: the Potency entry was “inactive”.

Turning to `Cc1ccc(Cl)cc1N1CCN(C(=O)c2ccc(C)c(-n3c(C)nc4cccnc43)c2)CC1`, the Potency result is “inactive”. With `Cc1cccc(Cn2c(=O)n3nc(-c4ccccc4)nc3c3ccccc32)c1`, the Potency result was “inactive”. Consider `CC(=O)O[C@H]1C[C@@H]2CC[C@@H]3[C@H](CC[C@@]4(C)[C@H]3C[C@H]([N+]3(C)CCCCC3)[C@@H]4OC(C)=O)[C@@]2(C)C[C@@H]1[N+]1(C)CCCCC1`, for which the Potency was 17.8 µM (active). As for `C[N+](C)(CCCCCC[N+](C)(C)CCCN1C(=O)c2cccc3cccc(c23)C1=O)CCCN1C(=O)c2cccc3cccc(c23)C1=O`, the Potency was 5.01 µM (active). To `CCCN(CCC)C(=O)Cn1c(=O)n(Cc2ccc(C(=O)NCCc3ccc(OC)c(OC)c3)cc2)c(=O)c2ccccc21` belongs “inactive”; to `Cc1cccc(C)c1NC(=O)CS(=O)(=O)c1nc(-c2ccc(Cl)cc2)cn1-c1ccccc1`, “inactive”; to `CCc1nn(CCCC(=O)N2CCN(c3cc(Cl)ccc3C)CC2)c(=O)c2cc3occc3n12`, “inactive”.

On to `CCc1ccc(CNC(=O)c2cnc3sc(N(CC)CC)nn3c2=O)cc1`, for which the Potency result is “inactive”. To `CCN(CC)CCNC(=O)c1ccc2c(=O)n3nc(Nc4ccccc4OC)sc3nc2c1` belongs “inactive”.

On to `Clc1ccc(-c2noc3ncnc(NCCCN4CCN(c5ccccc5)CC4)c23)cc1`, for which the Potency entry is “inactive”. To `COc1ccc(-c2nc3c(c(SCC(=O)Nc4ccc(C(=O)O)cc4)n2)Cc2ccccc2O3)cc1` belongs “inactive”; to `CCc1ccc(CNC(=O)C(CC)n2nc(C)c3c(C)n(-c4ccccc4)nc3c2=O)cc1` (configuration not stated), “inactive”; to `CC1(C)CCC2=C(O1)c1ccccc1C(=O)C2=O`, 7.08 µM (active). For the compound `Cc1cccc(CSc2ccc3nnc(CCNS(=O)(=O)c4ccccc4)n3n2)c1`, the Potency result is “inactive”. To `Cc1ccc(C)c(N2CCN(C(=O)c3cccn3-c3nnc(N4CCCCC4)s3)CC2)c1` belongs “inactive”; to `O=C(NCCc1ccccc1)c1sc2ncccc2c1-n1cccc1`, “inactive”; to `Cc1ccc(S(=O)(=O)N2CCCC2C(=O)Nc2ccc(Br)cc2)cc1` (configuration not stated), “inactive”.
